Screening data (PubChem BioAssay)
Sampled rows, rich in hits. Any-hit rate of the full collection: about 10%.
RORg inh – qHTS for inhibitors of ROR gamma transcriptional activity; Nuclear receptor ROR-gamma (Mus musculus), P51450; Drosophila S2 Gal4-RORgamma UAS-luciferase reporter, 20 h; Potency, µM (titrated, usually from 53.6 µM), inactives show at the highest dose activity change, negative = inhibition, usual class: inhibitors; 5.4% of 310,000 active; note: % is set by controls: 0 for no effect and ±100 for the full control effect; nearly all actives have a fitted effect of over 60% in size
Target sequence (P51450 whole entry, looked up, the tested form may be a part): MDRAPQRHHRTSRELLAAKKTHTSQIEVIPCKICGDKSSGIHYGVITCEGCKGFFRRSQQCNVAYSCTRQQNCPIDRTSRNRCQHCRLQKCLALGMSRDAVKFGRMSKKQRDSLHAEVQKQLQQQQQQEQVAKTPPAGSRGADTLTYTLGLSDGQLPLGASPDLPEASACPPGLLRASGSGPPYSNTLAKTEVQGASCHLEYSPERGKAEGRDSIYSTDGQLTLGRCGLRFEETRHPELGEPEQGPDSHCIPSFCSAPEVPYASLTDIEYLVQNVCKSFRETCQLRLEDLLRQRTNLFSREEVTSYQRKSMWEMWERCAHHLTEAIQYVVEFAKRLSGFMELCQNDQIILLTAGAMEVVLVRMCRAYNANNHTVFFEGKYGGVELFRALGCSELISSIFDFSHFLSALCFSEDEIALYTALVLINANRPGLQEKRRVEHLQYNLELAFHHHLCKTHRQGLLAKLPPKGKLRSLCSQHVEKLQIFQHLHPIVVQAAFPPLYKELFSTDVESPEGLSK
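Compounds are pin-transferred onto Drosophila Schneider cells expressing a copper-inducible Gal4–ROR gamma transactivation domain fusion. After 1 hr, copper sulfate is added to 700 uM final; luciferase is read 20 hr later.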
SW480 rereplic – A quantitative high throughput screen for small molecules that induce DNA re-replication in SW480 colon adenocarcinoma cells; AID 624297, 2012; 1.8% of 340,000 active; SW480 DNA re-replication, Hoechst DNA content imaging, 48 h; Potency, µM (doses to about 46.1 µM), without a hit: at the top dose re-replication activation, actives largely listed as activators; note: % of control where 0% means no effect; nearly all actives have a fitted effect of over 55% in size
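250 cells/well; 23 nL cpd via pin tool; 48 hr, 37 C, 5% CO2; Hoechst 40 min; imager read of total nuclear intensity, ex 405/em 500-530 nm.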
ELG1 DNA repair – qHTS screen for small molecules that inhibit ELG1-dependent DNA repair in human embryonic kidney (HEK293T) cells expressing luciferase-tagged ELG1; HEK293T ELG1-luciferase reporter, luminescence, 16 h; DNA damage induced by 5-fluorouridine; Potency, µM (titrated, usually from 46.1 µM), for the others: at the top dose activity change, negative = inhibition, most hits filed as inhibitors; 2.3% of 330,000 active; note: % is set by controls: 0 for no effect and ±100 for the full control effect; nearly all actives have a fitted effect of over 55% in size
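Cells (2,000 per well) received 5-fluorouridine plus test compound or DMSO and were incubated 16 hr at 37 °C, 5% CO2. Luciferase activity was read by luminescence 30 min after ONE-Glo addition; signal suppression marked inhibition of damage-induced ELG1 function.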
Gal4-VP16 FLuc – VP16 counterscreen qHTS for inhibitors of ROR gamma transcriptional activity; Potency, µM (titrated, usually from 53.6 µM), for the others: at the highest dose activity, negative = inhibition, usual class: inhibitors; AID 2546, 2010; Drosophila S2 Gal4-VP16 UAS-luciferase, luminescence, 20 h; 3.5% of 310,000 active;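 note: Gal4-VP16 expression switched on by copper sulfate through the metallothionein promoter; % is set by controls: 0 for no effect and ±100 for the full control effect; nearly all actives have a fitted effect of over 50% in size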
MCF10A rerep – A quantitative high throughput screen for small molecules that induce DNA re-replication in MCF 10a normal breast cells. MCF 10A DNA re-replication, Hoechst nuclear intensity, 48 h. Potency, µM (series often up to 46.1 µM), inactives show at the top dose activity, positive = re-replication, usual class: activators. 2.9% of 350,000 active. AID 624296, 2012; note: % of control where 0% means no effect; nearly all actives have a fitted effect of over 50% in size
Active calls of the source: *; ? = inconclusive; nt = no result shown; [ ] = remark or other dose. Calls come from the whole dose curve; as a rule, active = well fitted curve in the direction sought with a large enough effect; inconclusive = small, poorly fitted or top-dose-only effect, or another doubt; inactive = no such curve, though single readings can be large; an effect the other way counts as inactive or inconclusive. Potency is the fitted concentration of half-maximal effect.

SMILES | RORg inh | SW480 rereplic | ELG1 DNA repair | Gal4-VP16 FLuc | MCF10A rerep
c1ccc(-c2nnc(-c3c[nH]c4ccccc34)nc2-c2ccccc2)cc1 | -1% | -3% | 23µM* | -20% | 4%
C=CCc1c(C)nc(-c2ccccc2)nc1Nc1ccccc1O | ? | 6% | ? | -10% | 23µM*
CN(C(=O)CCNC(=O)Cn1cnc2ccccc2c1=O)c1ccccc1F | 1% | -4% | 12% | -15% | 4%
Cc1ccc(NC(=O)C2(c3ccccc3)CC2(Cl)Cl)cc1C (stereo unspecified) | 26% | 4% | ? | -4% | 21µM*
Cn1c(=O)c2c(nc(SCCCC#N)n2Cc2c(F)cccc2Cl)n(C)c1=O | 5% | -11% | 16µM* | 19% | -6%
NNC(=O)c1cc2sccc2s1 | -35% | 13µM* | ? | 30% | 3.7µM*
FC(F)(F)c1cccc(Cn2c3[n+](c4ccc(C(F)(F)F)cc42)CCCCC3)c1 | 4% | 1% | ? | 6% | 10%
COCCNC(=O)c1ccccc1NC(=O)c1cccc([N+](=O)[O-])c1C | 31% | -8% | 0% | 5% | 6%
Cc1cccc(C(=O)NNC(=O)c2ccccc2Br)c1 | -1% | -3% | ? | ? | -5%
CCOC(=O)Cc1csc(NC(=S)NC(=O)c2cc(OC)c(OC)c(OC)c2)n1 | ? | -5% | -23% | 4% | 6%
CN(C)S(=O)(=O)c1ccc(Cl)c(C(=O)NC2=NCCS2)c1 | 17% | -7% | 13% | 18% | 1%
Cn1nc(C(C)(C)C)cc1C(=O)NCc1ccc2c(c1)OCO2 | -13% | -7% | ? | 1µM* | 0%
O=C1Nc2ccc(Br)cc2/C1=C/C(=O)c1ccccc1 | nt | ? | nt | nt | 18µM*
Cc1noc(C)c1C(=O)Nc1nnc(-c2ccccc2)s1 | 11µM* | -3%[9.22 µM] | 13% | ? | 13%
CC(=O)c1c(C)[nH]c(C(=O)Nc2ccc(C)c(S(=O)(=O)Nc3ccc(C)cc3C)c2)c1C | -29% | 16µM* | ? | -29% | 12µM*
COc1ccc(C(=O)NNC2=Nc3cccc4cccc2c34)cc1 | 0.56µM* | 7% | -9% | ? | ?
Cc1ccc2nc(SCC(=O)c3ccc(Cl)s3)[nH]c2c1 | 33% | -6% | ? | 29% | -3%
CCc1ccc(NC(=O)CCc2ccc(CC)o2)cc1 | -9%[1.91 µM] | 7% | 1% | 7% | 12%
COC(=O)Cc1ccc(NC(=O)c2ccc3c(c2)C(=O)N(Cc2cccnc2)C3=O)cc1 | 15% | -5% | 2% | ? | 11%
CNCC(=O)NC(CCCN=C(N)N)C(=O)NC(C(=O)NC(Cc1ccc(O)cc1)C(=O)NC(C(=O)NC(Cc1cnc[nH]1)C(=O)N1CCCC1C(=O)NC(C)C(=O)O)C(C)C)C(C)C (stereo unspecified) | -3% | -8% | nt | -9% | -1%
COc1cccc(CNC(=O)C2CCC(=O)N(C3CC3)C2)c1OC (stereo unspecified) | 0% | -13% | 20% | 0% | -4%
COc1ccc(NC(=O)c2nc[nH]c2C(=O)N(C)Cc2ccccc2)cc1 | 7.1µM* | -2%[9.22 µM] | -19% | ? | -3%
CC1(C(=O)NC(=S)N(CCC#N)c2ccccc2)CC1(Cl)Cl (stereo unspecified) | 13µM* | -7% | ? | ? | 2%
COC(=O)C1=CN(c2cc(C)cc(C)c2)C=C(C(=O)OC)C1c1cccc(F)c1 | -1% | ? | 11% | -2% | 3.7µM*
O=C(O)c1ccccc1-c1ccccc1C(=O)Nc1ccc2c(c1)[nH]c(=O)c1ccccc12 | -4% | -5% | ? | 1% | ?
C=CCNC(=O)C1CC(=O)N(c2ccc(OCC(=O)Nc3ccc(Cl)cc3)cc2)C1 (stereo unspecified) | 11% | 1% | 10% | -4% | 3%
Cc1nc(-c2ccc(C(=O)Nc3ccc(F)cc3)cc2)cs1 | -25% | 2% | ? | ? | 2%
COc1ccccc1S(=O)(=O)NCc1ccc(C(=O)NC2CCC(O)CC2)cc1 (stereo unspecified) | nt | -3% | 12% | nt | ?
COc1ccc(C(C)=O)cc1COC(=O)CSCC(=O)Nc1ccc(C)cc1 | nt | 3% | 18% | nt | 2%
